# VLA-4 inh – inhibition in human VLA-4 binding assay, primary screen, VLA-4 allosteric modulator project, MLPCN library, flow cytometry, VLA-4 expressing cells; ligand binding flow cytometry; inhibition, % (about 7 µM as worked out from the volumes in the protocol); hit rate 0.2% among 330,000; AID 2557, 2010; in the data active = inhibition above about 50%
# ALR inh – inhibitors of human ALR sulfhydryl oxidase, primary screen, biochemical, H2O2 detection, HRP-luminol luminescence, single point; FAD-linked sulfhydryl oxidase ALR (Homo sapiens), P55789; inhibition, % (test concentration not listed); purified ALR, DTT oxidation; hit rate 3.8% among 290,000;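 active = mean replicate inhibition above about 79%, with every replicate also reaching it, limit read from the data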
# Efflux pump mplx – inhibitors of Candida efflux pumps in yeast, primary screen, S. cerevisiae, Nile Red, multiplex | inhibition, % at 10 µM | S. cerevisiae Candida pump triplex | hit rate 0.44% among 330,000;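 active = plate passing quality check with inhibition over a set limit, or well fluorescence over plate mean plus 4 SD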;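 note: Nile Red retained in pooled yeast measured as flow cytometry median fluorescence; 0% = buffer negative control and 100% = Enniatin B positive control; higher means more Nile Red kept so more efflux inhibition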
# AHR act – AHR activators, primary screen, cell-based, luminescence, luciferase reporter, human | AHR-responsive luciferase reporter cells | activation, % at 5 µM | hit rate 2.5% among 320,000 | Aryl hydrocarbon receptor (Homo sapiens), P35869; in the data active = activation above about 47%;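 note: 0% = vehicle wells and 100% = reference agonist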
# Bfl-1 A1 inh – caspase 3/7 activation in MEF A1-2A-BIM cells, primary screen, A1 inhibitor project, cell-based, luminescence, HTS; hit rate 0.066% among 330,000; caspase activation, % (test concentration not listed); Caspase-Glo 3/7 luminescence, 3 h; percent of clofoctol response, vehicle zero;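 active = over half of replicate activation scores above 10%, or exactly half above 10 with the replicate mean above 10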
# SUMO Mot1 rescue – yeast Mot1-301 growth rescue at high temperature, primary screen, SUMOylation pathway inhibitor project, S. cerevisiae, ATP luminescence, 38.5C. hit rate 1% among 320,000. AID 2716, 2010. growth rescue, % at 18.8 µM. S. cerevisiae Mot1-301 growth rescue; percent above DMSO median, 100 means doubled;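 active = every valid replicate shows activation above 250% relative to neutral control wells; inactive = the rest, any valid replicate at or below 250%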;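 note: OY570 slx delta 5 strain wells were the positive control but not used for scaling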
# Starred values were filed as active, the others as inactive; x = no result shown. An excerpt weighted towards active compounds, which were near 7.2% of everything screened.
SMILES,VLA-4 inh,ALR inh,Efflux pump mplx,AHR act,Bfl-1 A1 inh,SUMO Mot1 rescue
COc1ccc(NC(=O)c2cc(-c3ccccc3OC)on2)cc1,7,-19,0,44,-1,21
Cc1cc(-c2nnc(SCC(=O)Nc3ccccc3F)n2N)n[nH]1,-2,0,0,0,1,-25
O=C(CSc1ccc(-c2ccco2)nn1)c1ccccc1,2,98*,0,1,-2,-3
N#Cc1ccc(OCC(=O)n2cc(C(=O)c3cc(Cl)cc(Cl)c3O)cn2)cc1,-3,25,0,70*,1,-12
COc1cc(NC(=O)COC(=O)CCCC2=NS(=O)(=O)c3ccccc3N2)cc(OC)c1,12,-2,0,2,0,333*
Cc1ccc(N2C(=O)C3C4CC(=O)C(c5ccccc54)C3C2=O)cc1C (stereo not drawn),4,x,0,0,0,-4
Cc1cccc(NC(=S)NC(=O)c2cccs2)n1,1,20,0,24,-1,5
COc1ccccc1[C@@]1(C)ON(c2ccccc2C(F)(F)F)C1=O,26,-1,0,-1,2,326*
CCNC(=O)NCCc1c[nH]c2ccc(Cl)cc12,-1,9,0,-8,1,-10
COc1ccc(C(C)(C)C)cc1NC(=O)c1c(C)noc1C,-1,0,0,81*,0,-4
CCOC(=O)c1ccccc1NC(=O)c1c(O)c2ccccc2n(CC)c1=O,4,1,0,2,1,-6
Oc1ccc(/C=N/N2CCN(c3ccccn3)CC2)cc1,-2,x,0,-5,-4,200
COc1ccccc1NC(=O)/C(C#N)=C/c1cccnc1,0,37,0,10,0,-8
O=C(NCc1ccc2c(c1)OCO2)c1nc(S(=O)(=O)Cc2ccccc2F)ncc1Cl,23,3,0,4,1,3
O=C1CN(C(=O)COC(=O)c2ccc(Cl)c(S(=O)(=O)N3CCCCC3)c2)c2ccccc2N1,4,x,0,4,0,13
COc1ccc(CNC(=O)Cn2nc(Cc3cccnc3)c3ccccc3c2=O)cc1,35,-12,0,2,x,439*
O=c1cc(O)nc(SCc2ccccc2)[nH]1,8,98*,0,1,0,8
O=C(CSc1nc2[nH]c(=O)cc(O)c2s1)Nc1cccc(Br)c1,-11,99*,0,3,1,5
CCOCCCNc1nc(C(F)(F)F)nc2c1nnn2Cc1ccccc1Cl,11,6,0,6,0,62
CC1CCc2nc(NC(=O)CSc3nc4ccccc4o3)sc2C1 (stereo not drawn),6,99*,0,3,0,10
CCCCNS(=O)(=O)c1cccc(S(=O)(=O)N2CCCC2)c1,25,-4,0,-3,1,303*
CCC(C)NCCOc1ccc(Br)cc1 (stereo not drawn),0,-1,0,-5,0,-6
O=C(NC(=S)Nc1ccccc1N1CCCC1)c1ccccc1Br,-34,-2,0,75*,0,2
O=C(O)c1ccccc1C(=O)Nc1ccc(-c2csc(-c3ccccc3)n2)cc1,-4,99*,0,3,-1,21
CC(=O)n1nc(-c2ccccc2)cc1-c1ccccc1,0,-9,0,58*,-2,27
COc1ccc(/C=N/NC(=O)c2ccccc2OC)cc1COc1ccc(C)cc1,12,2,0,47*,0,-1
O=Cc1coc2c(ccc3ccccc32)c1=O,-9,24,1.9*,11,0,322*
O=C(Cn1cncc1-c1ccc([N+](=O)[O-])cc1)Nc1cccc2ccccc12,-5,x,0,3,1,-12

# Screens from PubChem.
